Results from PubChem BioAssay (NCI).
About 79,000 compounds went through this panel and 15% of them were active in at least one assay; those are over-represented in the sample as a whole. Calls of active or inactive are those of the source. No stated cut-off is given here; in the data, active means growth inhibition above about 70%; inactive means the rest.

What was measured:
[1] = NCI Yeast Anticancer Drug Screen. Data for the rad50 strain (AID 155);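 further: 0% = growth of vehicle-only cultures of the same strain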; details: S. cerevisiae rad50 strain growth inhibition; at 50.0 µM; active compounds read high
In short: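 Cells are treated with compound, grown, and their growth is then scored against vehicle-only cultures of the same repair-deficient yeast strain.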

[2] = NCI Yeast Anticancer Drug Screen. Data for the mec2-1 strain (AID 157); details: S. cerevisiae mec2-1 strain, at 50.0 µM, active compounds read high
In short: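 Strain: mec2-1 (DNA repair/cell cycle alteration). Compound exposure, then growth measured; inhibition expressed relative to vehicle.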

[3] = NCI Yeast Anticancer Drug Screen. Data for the sgs1 mgt1 strain (AID 161);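 further: 0% = growth of cultures given vehicle only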; details: S. cerevisiae sgs1 mgt1 strain, at 50.0 µM, active compounds read high
In short: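 Inhibition of yeast growth, normalised to vehicle-treated controls, is reported for a strain bearing genetic alterations in DNA damage repair.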

[4] = NCI Yeast Anticancer Drug Screen. Data for the cln2 rad14 strain (AID 165);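 further: 0% = growth equal to vehicle treated cultures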; details: S. cerevisiae cln2 rad14 strain, at 50.0 µM, active compounds read high
In short: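 Compounds are applied to the cln2 rad14 yeast strain, and growth is then compared with that of vehicle-treated cultures to give inhibition.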

[5] = NCI Yeast Anticancer Drug Screen. Data for the bub3 strain (AID 167); details: S. cerevisiae bub3 mutant strain, at 50.0 µM, active compounds read high
In short: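 Part of a panel of yeast mutants defective in DNA damage repair or cell cycle regulation. Each strain is grown with compound, and inhibition is calculated relative to solvent-treated cultures.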

[6] = NCI Yeast Anticancer Drug Screen. Data for the mlh1 rad18 strain (AID 175); details: S. cerevisiae mlh1 rad18 strain growth inhibition; at 50.0 µM; active compounds read high
In short: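 Read-out is yeast growth inhibition, calculated against vehicle-only controls. The compound was applied to a strain engineered with DNA damage repair alterations.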

Measured: growth inhibition

CC1(C)OS2(OC(C)(C)c3ccccc32)c2ccccc21
inactive: [1] -10.2% | [2] 6.85% | [3] 6.5% | [4] 8.75% | [5] 6.3% | [6] 7.65%

C(=C\c1ccccc1)/Cn1nc(-c2ccccc2)nc1-c1cnccn1
inactive: [1] -33.1% | [2] -24% | [3] -47% | [4] 10.2% | [5] -39.4% | [6] -29.1%

COc1ccc(N=C(N)N2CCCc3ccccc32)cc1
inactive: [1] -5.25% | [2] 17.9% | [3] 0.55% | [4] -84.9% | [5] 1.4% | [6] 0.4%

CSCCC(NC(=O)c1cnc2ccccc2c1)C(N)=O (configuration not stated)
inactive: [1] -0.25% | [2] -4.85% | [3] 2.6% | [4] -33.6% | [5] -21.8% | [6] 14.8%

Cc1cc(C)c(C)c(Br)c1
inactive: [1] 5% | [2] 4.6% | [3] -0.55% | [4] -33.1% | [5] 2.4% | [6] 4.9%

Nc1ccc(C(C(=O)O)c2ccccc2)cc1 (configuration not stated)
inactive: [1] 10.4% | [2] 15.8% | [3] 12.6% | [4] 1.4% | [5] 20.1% | [6] 10.9%

CCOC(=O)NC(=O)c1cn(C2OC(CO)C(O)C2O)c(=O)[nH]c1=O (configuration not stated)
inactive: [1] 10.3% | [2] -18.6% | [3] -16.6% | [4] -5.9% | [5] 28.6% | [6] 44.5%

CC1(C)O[C@H]2[C@H](O)C[C@](O)(CO)C[C@H]2O1
inactive: [1] 1.3% | [2] 3.85% | [3] -0.65% | [4] -27.6% | [5] -9.25% | [6] 1.25%

O=C1C(=Cc2ccc(Cl)c(Cl)c2)C([O-])=C([P+](c2ccccc2)(c2ccccc2)c2ccccc2)C([O-])=C1[P+](c1ccccc1)(c1ccccc1)c1ccccc1
inactive: [1] -4.6% | [2] -44.6% | [3] -7.05% | [4] 5.15% | [5] -21.9% | [6] -19.6%

Cc1ccc2c(c1)SN(CN1C(=O)c3ccccc3C1=O)N2
inactive: [1] -37.1% | [2] -43.6% | [3] -7.15% | [4] -19% | [5] -38.7% | [6] -28.9%

COc1ccc2c3c([nH]c2c1)CCN(Cc1ccccc1)C3
inactive: [1] -31.1% | [2] -21.6% | [3] 13.8% | [4] 19.6% | [5] 15.2% | [6] 1.1%

CCCC(CCC)(C(=O)OCC)C(=O)OCC
inactive: [1] 1.45% | [2] 6.15% | [3] -1.3% | [4] -15.4% | [5] -4.25% | [6] 0.65%

OCCN(CCO)c1ncnc2c1ncn2CCc1ccccc1
inactive: [1] 13.6% | [2] -0.25% | [3] 16.2% | [4] -16% | [5] 4.1% | [6] -2.25%

CN(C)c1ccc(N=Nc2ccc(C(C)(C)C)cc2)cc1
inactive: [1] -11.3% | [2] 3.3% | [3] 5.55% | [4] -3.1% | [5] -10.6% | [6] -20.3%

CC(C)(C)C(O)CC(O)(C(F)(F)F)C(F)(F)F (configuration not stated)
inactive: [1] -2.45% | [2] -21.1% | [3] -12.8% | [4] 19.6% | [5] -5.9% | [6] -1.9%

Cc1nc2ccc(I)cc2c(=O)n1-c1ccc(N=Cc2ccc(N(C)C)cc2)cc1
inactive: [1] 4.7% | [2] 9.1% | [3] 14.3% | [4] 4.95% | [5] -2.9% | [6] 10.9%

Clc1ccc(-c2nnc3n2NC(c2ccccc2)S3)c(Cl)c1 (configuration not stated)
inactive: [1] 2.7% | [2] -26% | [3] -13.8% | [4] 10.8% | [5] -18.9% | [6] -27.6%

O=C(O)c1ccc(N=Nc2ccccc2)cc1
inactive: [1] -4.4% | [2] 14.9% | [3] 20.9% | [4] 0.3% | [5] -5.1% | [6] 2.75%

CC(=O)Oc1ccc2cc(Br)ccc2c1N(C(C)=O)C(C)=O
inactive: [1] 13.1% | [2] -7.35% | [3] 10.8% | [4] -66.5% | [5] 24.6% | [6] -1.85%

COC1=CC(=O)N(C)C(O)C1(C#N)OC1OC(CO)C(O)C(O)C1O (configuration not stated)
inactive: [1] 5.25% | [2] -12.8% | [3] -7.5% | [4] 18.6% | [5] -17.9% | [6] -40.9%

CCOC(=O)NC1c2ccccc2Oc2ccccc21
inactive: [1] -4.5% | [2] -5.4% | [3] 4.95% | [4] -16.3% | [5] 11% | [6] 2.3%

Cc1cc(=O)[nH]c(=O)n1CCCN(C)CCCn1c(C)cc(=O)[nH]c1=O
inactive: [1] 2.2% | [2] -2.35% | [3] 8.85% | [4] -0.9% | [5] -28.6% | [6] -3.95%

CCOC(=O)c1c(SC(=O)c2ccc(OC)cc2)n(-c2ccccc2)c(=S)n(-c2ccccc2)c1=O
inactive: [1] 16.2% | [2] 0.75% | [3] 3.75% | [4] 8.55% | [5] 16.8% | [6] 12.8%

COc1cccc(/C=C(\C#N)C(=O)c2ccccc2)c1
inactive: [1] 4.4% | [2] 19.6% | [3] 11.2% | [4] 19.6% | [5] 13.9% | [6] 19%

N#Cc1c(-c2ccccc2)cn2c1[nH]c(=O)c1ccccc12
inactive: [1] 4% | [2] -6.65% | [3] 11.2% | [4] 5.45% | [5] -17.9% | [6] 1.05%

O=C(c1ccccc1Br)C(F)(F)F
inactive: [1] -2.6% | [2] -19.5% | [3] -18.4% | [4] -17.5% | [5] -43.9% | [6] -3.8%

C[CH2][Sn]([CH2]C)([O]C(=O)c1cccc(F)c1)[O][Sn]([CH2]C)([CH2]C)[O]C(=O)c1cccc(F)c1
inactive: [1] 31.4% | [2] 3.3% | [3] 5.85% | [4] 16.4% | [5] 13.6% | [6] 0.45%

CCC/C=C(/CC)C(=O)OC(=O)/C(=C/CCC)CC
inactive: [1] 23.9% | [2] 2.1% | [3] 13.8% | [4] -7.25% | [5] 32.1% | [6] 13.6%

Cc1cc(C)c(NC(=O)C(C)(C)C)c(C)c1
inactive: [1] -7.15% | [2] -12.9% | [3] -17.7% | [4] -48.9% | [5] 10.2% | [6] -2.2%

Cc1cc(C)cc(NC(N)=S)c1
inactive: [1] 11.8% | [2] -0.25% | [3] 6.9% | [4] -5.3% | [5] 10.6% | [6] 11.7%

CCCCCC(C#N)CCC(C)=O (configuration not stated)
inactive: [1] -6.7% | [2] -9.15% | [3] -9.3% | [4] -6.2% | [5] -0.95% | [6] -10%

Cc1ccc(C(C)C)c(O)c1NC(=S)N/N=C\c1cc(Cl)ccc1O
inactive: [1] -4.55% | [2] 22.8% | [3] -13.9% | [4] 7.6% | [5] -14.2% | [6] 17.4%

CC[N+]1(C)CCC(CN2c3ccccc3Sc3ccccc32)C1 (configuration not stated)
inactive: [1] 31.4% | [2] 22.6% | [3] 38.5% | [4] -2.65% | [5] 6% | [6] 43.3%

COC(=O)C1OC(Sc2ncnc3nc[nH]c23)C(O)C(O)C1O (configuration not stated)
inactive: [1] 3.15% | [2] 1.6% | [3] -0.85% | [4] 17.4% | [5] 7.3% | [6] 4.9%

CC(O)COc1ccccc1Cl (configuration not stated)
inactive: [1] 5.2% | [2] -2% | [3] 16.5% | [4] -46.9% | [5] -0.4% | [6] 6.85%

CCC(c1ccc(O)cc1)c1cc2c(cc1OCCO)OCO2 (configuration not stated)
inactive: [1] -15.7% | [2] -9.25% | [3] -5.7% | [4] -11.2% | [5] -7.9% | [6] -5.3%

COc1ccc(Sc2cccc(Cl)c2)c(C(=O)O)c1
inactive: [1] -21.8% | [2] -18.4% | [3] -27.2% | [4] 3.8% | [5] -0.55% | [6] 6.5%
